Assay results taken from PubChem BioAssay.
Where “and” joins values, the source holds several entries; their conditions need not be identical. Equal values may be shown once. Calls of active or inactive are those of the source.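 How the source made its calls, unless noted: active means normalized viability below 100% at a tested concentration; inactive means the rest.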

Key:
[1] = Wnt pathway potentiators raising nuclear beta-catenin – imaging, WNT3A-conditioned medium, mouse C2C12, NPC library, primary screen (AID 1117326; in the data active means nuclear beta-catenin stimulation mostly above about 4.2%, no sharp cut-off; inactive means mostly below about 10%); settings: stronger effect = higher value
[2] = stimulators of insulin release from INS-1E, primary screen, cell-based, 5 mM glucose, NPC library (AID 1117329;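 active means compound raises insulin release from rat beta cells at 5 mM glucose, no numeric limit stated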); settings: rat INS-1E insulin secretion, at 10 µM, stronger effect = higher value
[3] = growth inhibition of GSK3B-pretreated HCT116 cells – cell-based, CellTiter-Glo, 0.2 to 20 µM (AID 1117336;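 active means compounds lowering colon cancer cell viability after pretreatment blocking the GSK3B kinase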); settings: HCT116 viability after GSK3B inhibitor, at 20 µM, stronger effect = higher value
[4] = inhibition of endothelial tube formation, primary screen, imaging, VEGF stimulated, CD31 staining, tube area, NPC library (AID 1117340;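 active means compound that reduces growth-factor-driven endothelial tube area in a mixed cell culture, no cutoff stated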); settings: VEGF-stimulated ADSC/ECFC co-culture, at 10 µM, stronger effect = higher value
[5] = GLP1 release stimulators, primary, NCI-H716, NPC library (AID 1117341;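 active means compound raises GLP1 secretion from the human gut endocrine cells, with no numeric limit stated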); settings: NCI-H716 cells, at 10 µM, stronger effect = higher value
[6] = HCT116 colon cancer cell growth inhibition, primary screen, CellTiter-Glo luminescence, NPC library (AID 1117342;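 active means compounds that lower survival of HCT116 colon cancer cells in the luminescence readout, no numeric limit stated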); settings: at 20 µM (top of the series)
[7] = reduced SW480 viability measured with CellTiter-Glo, NPC library, primary (AID 1117343;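 active means compounds that lower viability of the colon cancer cells in the luminescence readout, with no numeric limit stated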); settings: CellTiter-Glo luminescence; at 20 µM (top of the series) unless noted
[8] = NPC library primary testing for decreased DLD-1 cell viability via CellTiter-Glo (AID 1117346;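 active means compounds that lower survival of DLD-1 colon cancer cells in the luminescence readout, no cutoff given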); settings: DLD-1 viability, CellTiter-Glo luminescence; at 20 µM (top of the series)
[9] = biological target: NAD(+) hydrolase SARM1 (Homo sapiens) (UniProt Q6SZW1); assay: blocking NAD cleavage by SARM1 SAM-TIR – cell lysate, NAD-Glo luminescence (AID 1508614;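 active means compound whose remaining NAD level is above about 45 nM, limit read from the data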); settings: SAM-TIR HEK293T lysate NADase, at 1 µM, stronger effect = higher value
[10] = MELAS cybrid and Rieske KO viability enhancers – cell-based, MELAS cybrids, Rieske KO mouse fibroblasts, CellTiter-Glo, primary screen (AID 1508586;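 active means mean z-score across replicates of 1.96 or higher in either the MELAS or the Rieske mutant cell line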;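 further: z relative to plate mean and SD of compound and empty wells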); settings: low glucose
[11] = biological target: Mitogen-activated protein kinase 7 (Homo sapiens) (UniProt Q13164); assay: Gal4-ERK5 driven luciferase induction – cell-based, HTS, primary screen (AID 1508626;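 active means luciferase signal above three times the same-plate solvent-only control wells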;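 further: luciferase driven by Gal4-ERK5 fusion binding five Gal4 sites before minimal TATA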); settings: HeLa Gal4-ERK5 transactivation, 18 h, at 5 µM, stronger effect = higher value
[12] = compounds altering circadian rhythm period length – cell-based, LOPAC library, luminescence reporter (AID 2774; call rule not given here;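 further: values are relative to mean of DMSO wells on each plate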); settings: circadian reporter cells, at 7 µM, actives lie on both sides
[13] = compounds altering viability of human ES cells (AID 493140; call rule not given here;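 further: cells exposed to compounds for four days before counting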); settings: human embryonic stem cell survival screen; stronger effect = higher value
[14] = P. berghei load reduction in hepatocytes – cell-based, HepG2, luciferase luminescence, HepG2 viability, primary screen (AID 624349; in the data active means parasite load remaining mostly below about 12%, no sharp cut-off; inactive means mostly above about 10%;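 further: 100% = mean of DMSO negative control wells on the same plate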); settings: P. berghei liver stage in HepG2, luciferase luminescence, concentration not given here; parasite load remaining: stronger effect = lower value; viability: measured here: HepG2 viability without parasites
[15] = blockers of cellular phospholipid synthesis – cell-based, LOPAC library, screen 4, primary screen (AID 1347384; call rule not given here); settings: animal cells, phospholipid biosynthesis inhibition screen; at 10 µM
[16] = galactose survival enhancers in mitochondrial complex I cybrids – cell-based, galactose medium, ATP luminescence, primary screen (AID 1645843;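 active means z-score of at least 1.8 in each of two replicates, scored against plate mean and spread of sample wells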;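 further: positive z means more ATP and so rescue of galactose-driven cybrid death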); settings: complex I mutant cybrid cells, 72 h, stronger effect = higher value
[17] = drug combination growth inhibition, ovarian cancer – cell-based, oncology-focused library, rucaparib conditional, profiling panel (AID 1508598); settings: patient-derived ovarian cancer cells, CellTiter-Glo viability, 144 h, stronger effect = lower value
[18] = MELAS cybrid survival, CellTiter-Glo 48 h, stronger effect = higher value
[19] = Rieske KO mouse fibroblast survival, CellTiter-Glo 72 h

Sequence of NAD(+) hydrolase SARM1 (Homo sapiens) (Q6SZW1 whole entry, looked up): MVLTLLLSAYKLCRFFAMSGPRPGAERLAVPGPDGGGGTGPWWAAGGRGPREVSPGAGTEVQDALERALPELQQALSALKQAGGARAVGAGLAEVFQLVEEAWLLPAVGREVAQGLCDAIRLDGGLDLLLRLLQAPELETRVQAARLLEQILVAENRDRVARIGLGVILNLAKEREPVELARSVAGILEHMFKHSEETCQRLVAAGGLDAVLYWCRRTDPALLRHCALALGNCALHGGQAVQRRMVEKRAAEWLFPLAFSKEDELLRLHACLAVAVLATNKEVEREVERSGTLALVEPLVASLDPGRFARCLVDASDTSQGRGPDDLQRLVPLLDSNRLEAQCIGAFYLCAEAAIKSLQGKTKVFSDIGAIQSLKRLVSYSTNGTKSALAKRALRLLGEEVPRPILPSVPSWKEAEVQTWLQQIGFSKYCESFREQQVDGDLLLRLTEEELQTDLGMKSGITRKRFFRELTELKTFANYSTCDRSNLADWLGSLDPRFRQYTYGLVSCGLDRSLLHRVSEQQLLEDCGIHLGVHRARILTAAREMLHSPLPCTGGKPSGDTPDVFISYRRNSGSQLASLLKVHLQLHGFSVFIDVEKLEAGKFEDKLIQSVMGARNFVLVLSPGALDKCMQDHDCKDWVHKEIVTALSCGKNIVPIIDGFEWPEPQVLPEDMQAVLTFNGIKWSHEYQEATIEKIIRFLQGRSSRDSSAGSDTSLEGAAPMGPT
Sequence of Mitogen-activated protein kinase 7 (Homo sapiens) (Q13164 whole entry, looked up, the tested form may be a part): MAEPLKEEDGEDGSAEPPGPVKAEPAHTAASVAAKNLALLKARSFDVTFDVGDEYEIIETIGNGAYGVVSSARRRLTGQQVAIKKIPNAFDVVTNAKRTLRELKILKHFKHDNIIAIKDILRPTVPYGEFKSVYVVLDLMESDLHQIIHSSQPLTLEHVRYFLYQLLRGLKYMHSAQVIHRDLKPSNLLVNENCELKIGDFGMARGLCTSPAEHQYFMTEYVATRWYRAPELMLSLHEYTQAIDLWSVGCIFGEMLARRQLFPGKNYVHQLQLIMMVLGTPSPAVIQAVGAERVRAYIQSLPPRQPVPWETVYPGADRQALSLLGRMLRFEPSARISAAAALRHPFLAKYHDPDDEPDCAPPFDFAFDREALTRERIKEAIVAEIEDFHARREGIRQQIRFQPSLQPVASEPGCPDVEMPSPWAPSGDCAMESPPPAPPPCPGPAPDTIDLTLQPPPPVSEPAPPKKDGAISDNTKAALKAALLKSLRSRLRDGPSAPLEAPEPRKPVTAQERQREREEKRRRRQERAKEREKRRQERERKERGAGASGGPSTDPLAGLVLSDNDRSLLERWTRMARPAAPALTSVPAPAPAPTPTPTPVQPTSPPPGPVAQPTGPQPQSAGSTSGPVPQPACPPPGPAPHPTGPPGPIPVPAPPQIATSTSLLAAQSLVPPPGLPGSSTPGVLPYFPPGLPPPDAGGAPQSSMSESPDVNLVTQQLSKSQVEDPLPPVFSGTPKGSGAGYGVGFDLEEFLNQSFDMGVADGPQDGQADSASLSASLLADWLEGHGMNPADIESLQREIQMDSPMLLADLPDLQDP

OC[C@@H](O)[C@@H](O)[C@H](O)[C@H](O)CO
0.6%: nuclear beta-catenin stimulation ([1]; stimulation, at 2 µM)
inactive: nuclear beta-catenin stimulation ([1]; at 10 µM) 0.7% | insulin secretion stimulation [2] -2% | viability decrease [3] -4.45% | tube area decrease [4] 4.3% | GLP1 secretion stimulation [5] 1.1% | inhibition of viability [6] -9.6% | viability decrease (inhibition) [7] 40.5% | viability decrease (inhibition) [8] 8.25% | remaining NAD [9] 10 nM

CCNC(=O)/C=C/c1cccc(Br)c1
inactive: nuclear beta-catenin stimulation ([1]; at 10 µM) 0.9% | insulin secretion stimulation [2] -2.3% | viability decrease [3] -9.75% | tube area decrease [4] -15.1% | GLP1 secretion stimulation [5] -0.7% | inhibition of viability [6] -8.7% | viability decrease (inhibition) [7] 38% | viability decrease (inhibition) [8] 15.1% | remaining NAD [9] 10 nM
0.6%: nuclear beta-catenin stimulation ([1]; stimulation, at 2 µM)

C[C@]1(Cn2ccnn2)[C@H](C(=O)O)N2C(=O)C[C@H]2S1(=O)=O
0.1%: nuclear beta-catenin stimulation ([1]; stimulation, at 2 µM)
-0.0503: z-score [10, 19]
inactive: nuclear beta-catenin stimulation ([1]; at 10 µM) -1.1% | insulin secretion stimulation [2] 10.1% | viability decrease [3] -2.3% | tube area decrease [4] -6% | GLP1 secretion stimulation [5] 1.9% | inhibition of viability [6] 3.3% | viability decrease (inhibition) [7] 17.8% | viability decrease (inhibition) [8] -1.5% | z-score [10, 18] -0.126 | remaining NAD [9] 10 nM

CCCCC(O)c1ccccc1 (stereo not given)
inactive: nuclear beta-catenin stimulation ([1]; at 10 µM) -0.9% | insulin secretion stimulation [2] -0.1% | viability decrease [3] -9.5% | tube area decrease [4] -9.9% | GLP1 secretion stimulation [5] -3.9% | inhibition of viability [6] 5.3% | viability decrease (inhibition) [7] -5.1% | viability decrease (inhibition) [8] -6% | z-score [10, 18] 0.247 | remaining NAD [9] 10 nM
-0.8%: nuclear beta-catenin stimulation ([1]; stimulation, at 2 µM)
0.0374: z-score [10, 19]

NCCNCCNCCNCCN
0.462: z-score [10, 19]
-1.3%: nuclear beta-catenin stimulation ([1]; stimulation, at 2 µM)
inactive: nuclear beta-catenin stimulation ([1]; at 10 µM) -1.7% | insulin secretion stimulation [2] 4.1% | viability decrease [3] -0.2% | tube area decrease [4] -4.2% | GLP1 secretion stimulation [5] -2.1% | inhibition of viability [6] 16% | viability decrease (inhibition) [7] 17.8% | viability decrease (inhibition) [8] 4.2% | z-score [10, 18] -0.618

CCOC(=O)[C@@](C)(N)Cc1ccc(O)c(O)c1
-0.5%: nuclear beta-catenin stimulation ([1]; stimulation, at 2 µM)
active: viability decrease (inhibition) [7] 65%
inactive: nuclear beta-catenin stimulation ([1]; at 10 µM) 0.6% | insulin secretion stimulation [2] 2.8% | viability decrease [3] 37.5% | tube area decrease [4] -1.8% | GLP1 secretion stimulation [5] -2.3% | inhibition of viability [6] 20% | viability decrease (inhibition) [8] 17.2% | z-score [10, 18] -1.64 | luciferase signal [11] 92 AU
-0.614: z-score [10, 19]

O=C1OC2(c3ccccc31)c1cc(I)c(O)c(I)c1Oc1c2cc(I)c(O)c1I
active: GLP1 secretion stimulation [5] 24.3%
inactive: nuclear beta-catenin stimulation ([1]; at 10 µM) 1.2% | insulin secretion stimulation [2] 1.6% | viability decrease [3] -45.8% | tube area decrease [4] 12% | inhibition of viability [6] -2.6% | viability decrease (inhibition) [7] 24.4% | viability decrease (inhibition) [8] -14.4% | remaining NAD [9] 10 nM
1.9%: nuclear beta-catenin stimulation ([1]; stimulation, at 2 µM)

O=C1NCN(c2ccccc2)C12CCN(CCCC(c1ccc(F)cc1)c1ccc(F)cc1)CC2
89.8% and 100%: viability [14]
2.1%: nuclear beta-catenin stimulation ([1]; stimulation, at 2 µM)
active: viability decrease [3] 99.7% | tube area decrease [4] 109% | inhibition of viability [6] 99.6% | viability decrease (inhibition) [7] 103% | viability decrease (inhibition) [8] 102%
inactive: period change [12] -0.085 h | survival [13] 0.417 | parasite load remaining [14] 45.3% and 31.6% | nuclear beta-catenin stimulation ([1]; at 10 µM) 31.6% | insulin secretion stimulation [2] 2.5% | GLP1 secretion stimulation [5] -0.5% | outcome [15] | z-score [10, 18] -1.7 and 0.321 | z-score [16] -0.995 and -1.48
0.391 and -0.284: z-score [10, 19]

O=c1[nH]c(=O)n([C@H]2CCCO2)cc1F
active: viability ([17]; at 0.00488 µM, OCI-P5x cells, with rucaparib 20 µM, 100% = cells with rucaparib alone) 96% | viability ([17]; at 0.0195 µM, OCI-P5x cells, with rucaparib 20 µM, 100% = cells with rucaparib alone) 94.8% | viability ([17]; at 0.0195 µM, OCI-P5x cells, without rucaparib) 99.2% | viability ([17]; at 0.313 µM, OCI-C5x cells, with rucaparib 10 µM, 100% = cells with rucaparib alone) 31.7% | viability ([17]; at 0.313 µM, OCI-C5x cells, without rucaparib) 24.1% | viability ([17]; at 0.313 µM, OCI-P5x cells, with rucaparib 20 µM, 100% = cells with rucaparib alone) 47.7% | viability ([17]; at 0.313 µM, OCI-P5x cells, without rucaparib) 16.2% | viability ([17]; at 1.25 µM, OCI-P5x cells, with rucaparib 20 µM, 100% = cells with rucaparib alone) 97.8% | viability ([17]; at 1.25 µM, OCI-P5x cells, without rucaparib) 97.2% | viability ([17]; at 5 µM, OCI-P5x cells, with rucaparib 20 µM, 100% = cells with rucaparib alone) 87.8% | viability ([17]; at 5 µM, OCI-P5x cells, without rucaparib) 94.3%
0.4%: nuclear beta-catenin stimulation ([1]; stimulation, at 2 µM)
inactive: nuclear beta-catenin stimulation ([1]; at 10 µM) 0.6% | insulin secretion stimulation [2] -1.4% | viability decrease [3] 6% | tube area decrease [4] 3.6% | GLP1 secretion stimulation [5] -1.7% | inhibition of viability [6] 16% | viability decrease (inhibition) [7] 13.4% | viability decrease (inhibition) [8] 11.5% | viability ([17]; at 0.000305 µM, OCI-C5x cells, with rucaparib 10 µM, 100% = cells with rucaparib alone) 106% | viability ([17]; at 0.000305 µM, OCI-C5x cells, without rucaparib) 122% | viability ([17]; at 0.000305 µM, OCI-P5x cells, with rucaparib 20 µM, 100% = cells with rucaparib alone) 115% | viability ([17]; at 0.000305 µM, OCI-P5x cells, without rucaparib) 110% | viability ([17]; at 0.00122 µM, OCI-C5x cells, with rucaparib 10 µM, 100% = cells with rucaparib alone) 119% | viability ([17]; at 0.00122 µM, OCI-C5x cells, without rucaparib) 122% | viability ([17]; at 0.00122 µM, OCI-P5x cells, with rucaparib 20 µM, 100% = cells with rucaparib alone) 106% | viability ([17]; at 0.00122 µM, OCI-P5x cells, without rucaparib) 107% | viability ([17]; at 0.00488 µM, OCI-C5x cells, with rucaparib 10 µM, 100% = cells with rucaparib alone) 103% | viability ([17]; at 0.00488 µM, OCI-C5x cells, without rucaparib) 127% | viability ([17]; at 0.00488 µM, OCI-P5x cells, without rucaparib) 106% | viability ([17]; at 0.0195 µM, OCI-C5x cells, with rucaparib 10 µM, 100% = cells with rucaparib alone) 107% | viability ([17]; at 0.0195 µM, OCI-C5x cells, without rucaparib) 121% | viability ([17]; at 0.0781 µM, OCI-C5x cells, with rucaparib 10 µM, 100% = cells with rucaparib alone) 104% | viability ([17]; at 0.0781 µM, OCI-C5x cells, without rucaparib) 112% | viability ([17]; at 0.0781 µM, OCI-P5x cells, with rucaparib 20 µM, 100% = cells with rucaparib alone) 106% | viability ([17]; at 0.0781 µM, OCI-P5x cells, without rucaparib) 107% | viability ([17]; at 1.25 µM, OCI-C5x cells, with rucaparib 10 µM, 100% = cells with rucaparib alone) 110% | viability ([17]; at 1.25 µM, OCI-C5x cells, without rucaparib) 115% | viability ([17]; at 5 µM, OCI-C5x cells, with rucaparib 10 µM, 100% = cells with rucaparib alone) 133% | viability ([17]; at 5 µM, OCI-C5x cells, without rucaparib) 111%
